BoNT-F LC inh: blocks Botulinum neurotoxin F light chain protease | Multiplex microsphere protease cleavage assay, flow cytometry | inhibition, % at 10 µM | 360,000 tested, 0.22% active | AID 588497; in the data active = inhibition above about 35%, passing the limit was not always enough; inconclusive = no clear call, values can overlap the other calls; also: plate controls were buffer without enzyme for full effect and enzyme alone for no effect
Autofluor counter: counter-screen for toxin protease inhibitors: compound fluorescence | compound autofluorescence counterscreen, microsphere flow cytometry; active compounds read high | fluorescence intensity (test concentration not listed) | 360,000 tested, 3.1% active; in the data active = fluorescence intensity above about 16000; inconclusive = no clear call, values can overlap the other calls
Anthrax LF inh2: inhibitors of Bacillus anthracis lethal factor protease. P15917. multiplex microsphere protease cleavage assay, LF. inhibition, % at 10 µM. 360,000 tested, 0.12% active. AID 588501; also: plate controls were buffer without enzyme for full effect and enzyme alone for no effect
Target sequence (P15917 whole entry, looked up): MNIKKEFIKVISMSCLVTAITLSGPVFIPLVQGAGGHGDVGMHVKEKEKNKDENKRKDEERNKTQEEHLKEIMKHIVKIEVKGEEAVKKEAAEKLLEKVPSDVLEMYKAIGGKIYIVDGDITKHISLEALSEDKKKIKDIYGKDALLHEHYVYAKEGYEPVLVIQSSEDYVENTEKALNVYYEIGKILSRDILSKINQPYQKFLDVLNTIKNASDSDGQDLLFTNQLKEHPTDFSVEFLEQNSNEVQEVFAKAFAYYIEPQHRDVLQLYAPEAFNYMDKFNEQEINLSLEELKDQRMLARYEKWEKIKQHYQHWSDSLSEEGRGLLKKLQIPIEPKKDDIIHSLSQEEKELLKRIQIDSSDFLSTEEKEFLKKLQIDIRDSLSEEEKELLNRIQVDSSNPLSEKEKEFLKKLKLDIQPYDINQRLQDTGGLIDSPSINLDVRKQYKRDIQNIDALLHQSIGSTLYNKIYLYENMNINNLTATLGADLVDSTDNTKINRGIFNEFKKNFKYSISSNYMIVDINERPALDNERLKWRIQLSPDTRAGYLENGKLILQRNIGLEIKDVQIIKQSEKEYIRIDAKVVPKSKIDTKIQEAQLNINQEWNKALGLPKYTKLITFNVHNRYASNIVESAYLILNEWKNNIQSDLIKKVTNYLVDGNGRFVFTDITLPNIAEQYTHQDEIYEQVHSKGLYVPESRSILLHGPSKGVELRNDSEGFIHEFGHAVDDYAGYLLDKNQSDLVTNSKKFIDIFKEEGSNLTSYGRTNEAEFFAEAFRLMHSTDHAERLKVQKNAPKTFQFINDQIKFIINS
BoNT-A LC inh2: BoNT A light chain protease inhibition; inhibition, % at 10 µM; 360,000 tested, 0.17% active; multiplex microsphere protease substrate cleavage, flow cytometry; also: plate controls were buffer without enzyme for full effect and enzyme alone for no effect
The depositor's hits bear a star; u = inconclusive. Sampled rows, rich in hits. Any-hit rate of the full collection: about 3.5%. Rule as the data show it, unless noted: active = inhibition above about 30%; inconclusive = no clear call, values can overlap the other calls; inactive = below that.

SMILES	BoNT-F LC inh	Autofluor counter	Anthrax LF inh2	BoNT-A LC inh2
Cn1c(=O)n(CCC(=O)O)c2ccccc21	-6.1	3405	-0.4	-0.5
O=C(Nc1nnc(COc2ccccc2)s1)C1CCN(S(=O)(=O)c2ccc(Cl)cc2)CC1	-0.4	23493*	-3.2	0.5
COc1cc(NC(=O)c2ccco2)c(OC)cc1NC(=O)CCC(=O)Nc1cc(C)ccc1C	0.9	20046*	-0.8	0.4
CCC(CO)NCc1ccc(Br)cc1 (stereo not drawn)	-4.9	2644	-0.4	-0.2
C=Cn1cc(CNC[C@H]2O[C@@H](n3ccc(N)nc3=O)[C@H](O)[C@@H]2O)c(C)n1	-1.9	3502	-1.1	-0.4
Cc1onc(-c2ccccc2Cl)c1C(=O)N1CCN(c2ccccc2)CC1	2.4	22146*	-3.6	u
COC(=O)c1c(NC(=O)CCCC(=O)O)sc2c1CCC2	0.7	22669*	-0.3	-0.7
NS(=O)(=O)c1ccc(CCNC(=O)COC(=O)CCc2c[nH]c3ccccc23)cc1	-12.7	3007	-1.7	-0.7
CCOC(=O)c1cc(NC(=O)N(CC)CC)c(C)nc1C	-3.2	24580*	0.7	-1.5
CCCC1OC(c2cc3c(cc2Cl)OCO3)OCC1CC (stereo not drawn)	-4.7	3936	3.0	-0.4
CCOCCCNC(=O)C(NC(=O)c1ccccc1O)c1ccc(Cl)cc1 (stereo not drawn)	-7.3	5501	-6.8	-0.6
C=CCNC(=O)c1cc2sccc2n1C	5.3	3518	-0.2	0.1
COc1ccc(/C=C2\C(=O)NCC(=O)N2Cc2ccccc2)cc1	4.6	u	-11.5	-0.6
Cc1cc(C)cc(NS(=O)(=O)CCCS(=O)(=O)Nc2cc(C)cc(C)c2)c1	-3.8	3705	-5.3	0.4
COc1cccc(N(CC(=O)NC(C)(C)C)C(=O)C2CSC(=O)C2)c1 (stereo not drawn)	-0.5	20419*	-0.7	0.6
COc1cc(NC(=O)c2ccco2)ccc1NC(=O)C(C)C	-6.8	21437*	-2.7	u
CCOCCCNS(=O)(=O)c1ccccc1	5.9	20142*	-4.8	5.4
CCOc1cc(C2C(C(=O)c3ccco3)=C(O)C(=O)N2CC2CCCO2)ccc1O (stereo not drawn)	2.3	5305	-1.3	-0.8
COc1ccc(S(=O)(=O)NCCOc2ccccc2)cc1C	6.3	3363	-9.2	0.3
CC1(C)Cc2c(sc(NC(=O)C3CC(Cl)=CCC3C(=O)O)c2C#N)CO1 (stereo not drawn)	-3.2	2675	-2.2	-0.5
CCn1cc([N+](=O)[O-])c(C(=O)N2CCOCC2)n1	-6.9	2353	-1.6	-0.7
Cc1ccc(-n2c(-c3ccc(Br)cc3)c[n+]3c2CCc2ccc4cccnc4c2-3)cc1	0.9	21635*	1.7	-1.5
NS(=O)(=O)c1ccc(CCNC(=O)c2cccc(S(=O)(=O)N3CCCC3)c2)cc1	-5.0	4086	-1.1	-0.9
N#C/C(C(=O)c1ccccc1)=C1/CCCN1	-0.6	23223*	-3.2	-1.7
C[C@@H]1CN([C@@H](C)CO)S(=O)(=O)c2ccc(C#CC(C)(C)O)cc2O[C@H]1CN(C)C(=O)C1CCCCC1	-1.1	3758	8.0	0.4
SMILES	BoNT-F LC inh	Autofluor counter	Anthrax LF inh2	BoNT-A LC inh2
COc1ccc(CN(CC2CCCO2)C(=O)CN2C(=O)COc3ccccc32)cc1OC (stereo not drawn)	17.5	3722	3.8	-0.3
CCOc1cc(C2C(C#N)=C(N)OC(C)=C2C(C)=O)cc(Br)c1O (stereo not drawn)	4.2	7340	2.1	1.5
O=C(/C=C/c1ccco1)NCC1(c2ccccc2)CCCC1	3.6	2153	0.5	0.0
CC(=O)c1c(C(C)=O)c(C)n(-c2nc(-c3ccc(Br)cc3)c(C)s2)c1C	-8.2	17033*	-9.5	-2.9
CC(=O)c1nnn(-c2nc(N3CCCC3)nc(N(c3ccccc3)c3ccccc3)n2)c1C	-6.4	23099*	-1.8	-2.4
O=C(Nc1ccc(S(=O)(=O)Nc2nccc(C3Cc4ccccc4C(=O)O3)n2)cc1)c1ccccc1 (stereo not drawn)	2.5	23166*	-2.3	0.9
Cn1c(N)c(C(=O)CSc2n[nH]c(N)n2)c(=O)n(C)c1=O	3.7	6912	-3.0	-2.3
CC(C)(C)OC(=O)C[C@H]1C/C=C\C[C@H](CC(=O)NCCO)C(=O)NC[C@@H](c2ccccc2)OC1=O	2.8	4179	0.1	0.0
CCC(C)[C@H]1COCCS(=O)(=O)N1Cc1ccc(Br)cc1 (stereo partly drawn)	1.8	3952	-3.2	-0.4
CCN(c1ccc(NC(=O)COC(=O)c2cccs2)cc1)C(C)C	-7.2	3344	-7.3	0.7
S=c1nc(C2CCCCC2)[nH][nH]1	-5.9	17098*	-4.8	-3.2
N#CC1=C(N)Oc2c(oc(CO)cc2=O)C1c1ccccc1[N+](=O)[O-] (stereo not drawn)	-8.1	3688	u	-2.3
Cc1ccsc1C(=O)OCC(=O)Nc1ccc(Cl)cc1C(F)(F)F	4.2	2801	1.4	0.6
COc1ccc2c(=O)c3c(=O)n(Cc4ccco4)c(-c4cc(OC)c(OC)c(OC)c4)nc3oc2c1	1.9	16166*	-0.7	0.8
COc1cccc2cc(-c3nnc(SCC(=O)NCc4ccccc4)n3C)oc12	6.4	22828*	2.4	u
Cn1cc(CCC(=O)N2CCC3(CC2)OCCO3)c2ccccc21	-2.0	23713*	0.8	0.8
CC(NS(C)(=O)=O)C(c1cccs1)N1CCN(C)CC1 (stereo not drawn)	2.3	16401*	-2.8	-0.3
Cc1cc(=O)[nH]c(SCCCOc2ccc3c(c2)CCC3)n1	-1.1	23738*	3.3	0.2
Cc1cc(NC(=O)c2cccc(S(=O)(=O)N3CCCCCC3)c2)no1	-5.1	17368*	-0.8	-2.3
COc1ccccc1-c1nc(C#N)c(N2CCc3ccccc3C2)o1	-12.7	11156	-6.5	0.1
CCOc1ccc(-c2nnn(CC(=O)NCCc3c[nH]c4ccccc34)n2)cc1	1.3	8532	-8.7	0.7
CC(C)(C)c1ccc(C(=O)NCCCNC(=O)c2ccccn2)cc1	-29.2	3504	-5.5	-3.3
Cc1nnc(SCC(=O)N2CCN(C(=O)c3ccco3)CC2)n1-c1ccccc1	-4.1	3433	-10.3	-1.2
COC(=O)CSc1cc(C)nc(SC)n1	-1.8	20467*	3.3	-2.4
COc1ccc(NC(=O)Cn2nnc(-c3ccccc3F)n2)cc1Cl	6.0	3048	-0.7	0.8
CCSc1ccccc1C(=O)NCc1ccc2c(c1)OCO2	-8.7	17574*	-2.1	-3.9
CCOC(=O)c1ccc(NC(=S)N2CCN(S(C)(=O)=O)CC2)cc1	-1.4	16800*	-3.0	-0.6
Cc1ccc(C2C(C#N)=C(N)Oc3cc(N)ccc32)cc1 (stereo not drawn)	u	3919	-9.8	-1.7
O=C(CN1CCCC1)Nc1ccccc1Cl	-1.4	22970*	0.8	u
CC(C)OC(=O)c1cccnc1N1CCN(c2ccc(F)cc2)CC1	-1.8	23861*	-2.6	-2.1

Compound activity (PubChem BioAssay)
